In PubChem BioAssay (NCI) one finds growth data, which are given here for seven compounds.

What all share (assay): NCI-60 one-dose screen, 48 h (100 = growth as untreated, 0 = no growth, -100 = all killed)
Holding throughout (conditions): 10 µM unless noted

Assay [1] deals with NCI-H23 lung.
The test system of assay [2] is NCI-H226 lung.
For assay [3], the system named is NCI-H322M lung.
Assay [4] has as its system HOP-62 NSCLC.
Assay [5] has as its system NCI-H460 lung.
For assay [6], the system named is HOP-92 NSCLC.
For assay [7], the system named is NCI-H522 lung.
In assay [8] the test system is A549/ATCC NSCLC.
Assay [9] relates to 786-0 renal.
For assay [10], the system named is COLO 205 colon.
The subject of assay [11] is DU-145 prostate.
The test system of assay [12] is K-562 leukemia.
Assay [13] has as its system MALME-3M melanoma.
For assay [14], the system named is MDA-MB-231 breast.
Assay [15] has as its system RXF 393 renal.
Assay [16] has as its system SF-268 CNS.
In assay [17] the test system is SF-295 CNS.
The subject of assay [18] is SF-539 CNS.
Assay [19] relates to UACC-257 melanoma.
Assay [20] concerns M14 melanoma.

About 83,000 compounds went through this panel and 20% of them were active in at least one assay; those are over-represented in the sample as a whole.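 Assay: single dose, 48 h. Readout: percent growth (0 = no net growth; negative = cell death). Active: <10.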 Values without a mark were called inactive. Calls of active or inactive are those of the source.

`COc1ccc(S(=O)(=O)Nc2cc(/C=C\c3cc(OC)c(OC)c(OC)c3)cc(OC)c2OC)cc1`: the growth in assay [1] is 36.2%; in [2], 35.2%; in assay [3] it was 27.1%; in assay [4], 52.9%; in assay [5], 8.41% (active); in assay [6], 20.1%. Also, the growth was -21.4% (active) in [7]; 21.2% in [8]; 14% in assay [9]; -62.4% (active) in assay [10]; -0.291% (active) in [11]; 7.33% (active) in assay [12]. In addition, the growth in [13] was 81.5%; in assay [14] it was 21%; in [15] it was 40.9%; in [16] it was 14%; in [17] it was 19.4%; in assay [18], 0.203% (active). Besides, the growth in assay [19] is 51.3%; in assay [20] it was 15.9%.

Regarding `CC(C)CSc1nc(NN)c(C#N)c(-c2ccc(F)cc2)n1`, the growth is 70.4% in assay [1]; 80.3% in [2]; 74.9% in assay [3]; 47.3% in assay [4]; 52.1% in assay [5]; 105% in [6]. The growth in [7] is 63.2%; in [8] it was 77.1%; in [9] it was 85.9%; in [10], 97.1%; in assay [11] it was 66.5%; in [12], 58.8%. The growth is 95.5% in [13]; 86.8% in assay [14]; 79.3% in [15]; 62.6% in [16]; 44.7% in assay [17]; 65.9% in assay [18]. For the same compound, the growth was 105% in assay [19] and 78.9% in assay [20].

In the case of `CCCCCCCCCCCCNC(=O)[C@H]1CSC(c2cc3ccccc3s2)N1` (stereo not given in full), the growth in assay [1] was -7.5% (active); in assay [2] it was 22.8%; in assay [3], 16.6%; in assay [4], -96.3% (active); in [5], -54.8% (active); in [6] it was 62.5%. Further, the growth in [7] is 16%; in [8], 63.8%; in [9], 11.7%; in [10] it was 95.6%; in [11], -57.1% (active); in assay [12], -55.8% (active). Besides, the growth in assay [13] is 15.4%; in [14], -86.9% (active); in assay [15], -78.5% (active); in assay [16] it was -74% (active); in assay [17] it was 18.9%; in assay [18], -68.1% (active). Besides, the growth in assay [19] is 17.6%; in [20], -89% (active).

Regarding `COc1ccc(C(=O)c2cc(OC)c3c(c2)OCO3)cc1O`, the growth in assay [1] was 30.4%; in assay [2], 66.9%; in [3], 51.4%; in assay [4], 35.5%; in [5] it was 8.5% (active); in assay [6], 44.1%. For the same compound, the growth in assay [7] was -7.3% (active); in assay [8], 24.5%; in [9] it was 44%; in assay [10], 84.9%; in [11], -2.4% (active); in assay [12] it was 14.8%. Besides, the growth is 50.7% in assay [13]; 16.4% in [14]; -4.75% (active) in assay [15]; 27.6% in [16]; 15.5% in [17]; 6.91% (active) in [18]. Further, the growth in [19] is 65.6%; in assay [20] it was 14.2%.

In the case of `O=C(Nc1ccncc1)C(=O)c1cn(S(=O)(=O)c2ccc(Cl)cc2)c2ccccc12`, the growth in assay [1] was 30.7%; in assay [2], 78.3%; in assay [3], 80.6%; in assay [4], 31.4%; in assay [5], 71.9%; in [6], 32.8%. Moreover, the growth in [7] is -2.79% (active); in assay [8] it was 73.9%; in [9] it was 34.9%; in [10], 106%; in assay [11], 27.7%; in [12], 22.2%. In addition, the growth in [13] is 31.7%; in assay [14], 45.7%; in assay [15], 25%; in assay [16], 41.8%; in assay [17], 13.1%; in assay [18], 9.27% (active). Besides, the growth in assay [19] is 75.9%; in [20], 17.7%.

Regarding `Cc1cc(C2=NNC(=O)Cc3cc4c(cc32)OCCO4)cc(C)c1N`, the growth in assay [1] was 44.2%; in [2] it was 75.1%; in assay [3] it was 44.9%; in [4], 37.4%; in [5], 17.6%; in assay [6], 69%. In addition, the growth in [7] was -20.1% (active); in [8], 50.7%; in assay [9], 32.5%; in assay [10] it was 9.99% (active); in assay [11], 19.3%; in assay [12] it was 25.5%. For the same compound, the growth in assay [13] is 32.3%; in assay [14] it was 67.5%; in assay [15], 37.7%; in assay [16], 44.6%; in assay [17], 17.1%; in [18], 19.4%. Further, the growth was 60.1% in assay [19] and 13.4% in assay [20].

Take `COc1ccc(NC(=O)c2c(Nc3ccc(OC)cc3OC)n[nH]c2N)c(OC)c1`: the growth in assay [1] is 91.7%; in assay [2], 89.9%; in [3], 87.7%; in assay [4], 94.3%; in assay [5], 107%; in assay [6], 74.1%. Further, the growth in [7] was 79.3%; in assay [8], 96.8%; in [9], 107%; in [10], 100%; in assay [11] it was 108%; in [12], 95.6%. In addition, the growth is 107% in assay [13]; 72.7% in assay [14]; 81.1% in assay [15]; 102% in [16]; 92.1% in [17]; 116% in assay [18]. For the same compound, the growth is 114% in assay [19] and 89.6% in assay [20].
